Compound activity: PubChem BioAssay, several laboratories
Rows were chosen to be rich in hits. Some 3.6% of all compounds tested hit in one or more screens of this group.
Wnt bcat act = activators of Wnt/beta-catenin signaling; Wnt/beta-catenin reporter cell assay, activator, plate reader; activation, % at 9.35 µM; 300,000 compounds, 1.2% hits; in the data active means activation above about 30%, passing the limit was not always enough; inconclusive means no clear call, values can overlap the other calls;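 further: 0% = neutral control wells and 100% = positive control wells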
PHOSPHO1 block = inhibitors of human PHOSPHO1 phosphatase; Q8TCT1; recombinant PHOSPHO1, absorbance phosphatase assay; inhibition, % at 13.3 µM; 290,000 compounds, 1.1% hits; AID 1565; in the data active means inhibition above about 60%
APOBEC3A inh = inhibitors of human APOBEC3A DNA deaminase; P31941; recombinant A3A, FAM/TAMRA ssDNA deamination fluorescence; inhibition, % at 20 µM; 330,000 compounds, 0.41% hits; AID 493011;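 active means at least 40% inhibition at 20 µM here, with at most 30% in a related deaminase screen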;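 further: plate controls were A3A with DMSO for no effect and wells lacking A3A enzyme for full effect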
Target sequence (P31941 whole entry, looked up): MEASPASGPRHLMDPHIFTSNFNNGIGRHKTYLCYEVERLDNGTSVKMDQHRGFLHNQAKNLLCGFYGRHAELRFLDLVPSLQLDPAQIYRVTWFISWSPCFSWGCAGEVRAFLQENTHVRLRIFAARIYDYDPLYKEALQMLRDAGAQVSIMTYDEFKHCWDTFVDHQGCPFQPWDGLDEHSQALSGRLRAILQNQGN
esBAF inh = blocks esBAF chromatin remodeling in mouse ES cells. Bmi1-luciferase knock-in reporter, 24 h; 100% = twice the neutral-well signal. reporter increase, % at 12.5 µM. 350,000 compounds, 2% hits; in the data active means activation above about 40%; inconclusive means no clear call, values can overlap the other calls;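 further: 0% = median of the plate's neutral control wells and 100% = double that signal; a rise in the Bmi1 reporter signal indicates esBAF inhibition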
MITF TRPM1 HTS = increases MITF-driven TRPM1 promoter luciferase signal. 300,000 compounds, 0.75% hits. AID 588334. SK-MEL-5 TRPM1-promoter luciferase, 24 h; % of positive control, neutral wells = 0. activation, % at 12.5 µM;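 active means mean activation of at least 80% with every replicate also reaching 80%; inconclusive means mean reaches 80% but some replicate falls short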;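 further: 0% = neutral control wells and 100% = parthenolide positive control wells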
APOBEC3G inh = inhibitors of human APOBEC3G DNA deaminase | recombinant A3G, ssDNA deamination FAM/TAMRA fluorescence | Q9HC16 | inhibition, % at 20 µM | 330,000 compounds, 0.28% hits | AID 493012;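 active means inhibition of at least 40% at 20 µM, with no more than 30% in the related APOBEC3A deaminase screen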;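 further: plate controls were DMSO wells with A3G for no effect and wells lacking A3G enzyme for full effect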
Target sequence (Q9HC16 whole entry, looked up): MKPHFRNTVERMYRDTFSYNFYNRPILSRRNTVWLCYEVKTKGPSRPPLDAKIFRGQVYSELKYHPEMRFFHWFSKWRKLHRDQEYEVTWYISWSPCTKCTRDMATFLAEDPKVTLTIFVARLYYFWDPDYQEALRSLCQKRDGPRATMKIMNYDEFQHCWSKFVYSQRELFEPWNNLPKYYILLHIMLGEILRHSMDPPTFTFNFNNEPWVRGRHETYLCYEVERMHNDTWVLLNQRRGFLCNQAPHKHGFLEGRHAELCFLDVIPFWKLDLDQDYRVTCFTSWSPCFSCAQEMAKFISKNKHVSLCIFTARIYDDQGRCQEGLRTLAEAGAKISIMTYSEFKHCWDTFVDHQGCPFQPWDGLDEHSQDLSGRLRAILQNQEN
* marks the source's active call; other numbers are inactive results; ? = inconclusive; · = not tested or not shown; ! = not confirmed by another sample.

SMILES	Wnt bcat act	PHOSPHO1 block	APOBEC3A inh	esBAF inh	MITF TRPM1 HTS	APOBEC3G inh
CNC(=S)NNC(=O)c1sccc1OCc1cccc(C(F)(F)F)c1	·	68.9*	-4.3	·	·	-10.3
CC(C)n1c(=O)c2ccccc2n1C(=O)c1ccccc1	0.8	·	·	-2.2	·	·
CC(=O)Nc1ccc2c(c1)nc(CCN1CCC(C)CC1)n2C	-3.8	-11.5	-0.2	-12.5	2.3	-4.7
O=c1cc(CSc2nnc(NC3CCCCC3)s2)nc2sccn12	-0.6	47.6	7.1	-2.0	14.2	-1.0
Cc1ccc(NC(=O)O/N=C/c2ccc(N(C)C)cc2)cc1	11.4	29.2	-4.3	55.7*	52.8	-8.2
C[C@@H]1CCCCO[C@@H](CN(C)C(=O)Nc2cccc3ccccc23)[C@H](C)CN([C@H](C)CO)C(=O)c2cc(NC(=O)Nc3ccc(F)cc3)ccc2O1	·	·	·	6.6	·	·
Cc1occc1-c1nnc(SCC(=O)Nc2ccccc2)n1Cc1ccccc1	·	8.9	-3.6	45.5*	4.9	-5.0
CCc1cccc2c(C(=O)CN3C(=O)NC4(CCCCCC4)C3=O)c[nH]c12	-2.3	·	-1.7	-22.0	101.9*	-6.5
COc1cccc(OCc2cc(C(=O)NC(C)c3cnn(C)c3C)no2)c1 (stereo unspecified)	9.1	29.3	-3.8	43.8*	45.0	-4.6
COc1ccc(OC)c(-n2c(-c3cc(-c4ccccc4)n[nH]3)n[nH]c2=S)c1	·	-12.9	-6.6	·	8.1	-8.2
COc1ccc(OCC(=O)Nc2ccc3c(c2)nc(CCN2CCN(C)CC2)n3C)cc1	0.0	70.1*	2.6	0.9	1.1	5.0
CN1[C@@H]2CN(C(=O)C3CCOCC3)c3ccccc3[C@@H]2[C@@H]1CO	·	·	·	-4.6	·	·
Cc1nc2ccccc2n1CC(O)COc1ccccc1Cl (stereo unspecified)	37.1*	16.2	-1.1	1.4	-7.3	-7.1
Cc1ccc(NC(=O)CC(=O)c2ccccc2)cc1C	-1.2	4.1	-1.4	75.4*	144.2*	-4.0
C/C=C/c1ccc([C@@H]2[C@@H](CO)N3CCCCN(S(=O)(=O)c4ccc(OC)cc4)C[C@@H]23)cc1	·	·	·	-3.1	·	·
CC(=O)/C(=C(/O)c1ccccc1)c1nc2ccccc2[nH]1	6.0	21.0	2.6	37.3	85.0*	-0.1
COc1ccc(S(=O)(=O)N2CCN=C2SCc2cccc(F)c2)cc1	-2.8	61.0*	2.1	·	-1.9	-0.1
Cc1ccc(S(=O)(=O)Nc2ccc3c(c2)CC(=O)N([C@H](C)CO)C[C@H](C)[C@@H](CN(C)CC2CC2)O3)cc1	·	·	·	-4.2	·	·
CO[C@H]1CN(C)C(=O)c2cc(NC(=O)C3CCCCC3)ccc2OC[C@@H](C)N(Cc2nccs2)C[C@@H]1C	·	·	·	3.4	·	·
Fc1ccccc1NC(=S)NCCc1ccccc1	-1.5	56.2	-3.7	48.7*	·	3.3
COc1ccc(-c2cc(C(=O)Nc3cc(OC)cc(C(=O)Nc4cccc(C(F)(F)F)c4)c3)[nH]n2)cc1	-1.8	26.5	-1.9	48.0*!	9.4	-4.4
Nc1cccc2cc(-c3ccccc3)oc12	-2.4	·	-7.8	91.2*	115.0*	-9.0
O=C(Cn1c(=O)[nH]c2ccccc2c1=O)N1CCN(Cc2ccc3c(c2)OCO3)CC1	-1.8	18.4	-4.3	-4.9	-3.3	0.5
c1ccc(Nc2nc(-c3ccccn3)cs2)cc1	39.7*	43.1	0.0	25.5	6.2	1.8
O=C(c1cc2ccccc2o1)N1CCN(c2cccc(Cl)c2)CC1	-0.1	28.7	1.0	3.8	-3.9	-3.9
SMILES	Wnt bcat act	PHOSPHO1 block	APOBEC3A inh	esBAF inh	MITF TRPM1 HTS	APOBEC3G inh
O=c1[nH]ncc(N/N=C/c2ccccc2)c1Cl	·	6.7	5.4	-2.5	-2.2	-3.3
CC(=O)Nc1ccccc1OCc1nnc(-c2cccs2)o1	·	-6.8	-6.2	17.9	-24.4	-5.2
Cc1c(C(=O)Nc2nnc(C3CC3)s2)oc2ccccc12	45.1*	·	-1.5	52.8*	64.8	-8.6
C[C@H](CO)N1C[C@H](C)[C@@H](CN(C)C(=O)CN(C)C)Oc2ncc(C#CC(C)(C)O)cc2C1=O	·	·	·	-1.5	·	·
CCOC(=O)c1c(C)[nH]c(C(=O)COC(=O)c2cccnc2Cl)c1C	16.4	·	-0.7	64.8*	82.9*	-4.8
O=C(Nc1ccccc1N1CCOCC1)c1ccc2ccccc2c1	5.5	36.6	-3.0	55.1*	-12.6	-13.9
O=C(C[C@@H]1C[C@@H]2c3cc(NS(=O)(=O)c4ccccc4)ccc3O[C@@H]2[C@H](CO)O1)NC1CCCCC1	·	·	·	2.8	·	·
O=C(Nc1ccc2c(c1)oc1ccccc12)N1CCOCC1	·	8.8	-2.1	59.8*	55.9	-3.3
CCCc1[nH]nc2c1C(c1ccc(OC(=O)N3CCOCC3)cc1)C(C#N)=C(N)O2 (stereo unspecified)	-1.8	63.3*	-2.1	1.8	-13.7	-3.4
Cc1ccc(N2C(=O)SC(N(CC(=O)O)c3cccc(C)c3)C2=O)cc1 (stereo unspecified)	41.2*	41.3	-3.7	34.6	4.6	2.5
COc1ccccc1NC(=O)C(=O)N/N=C/c1cccs1	15.0	-4.0	9.6	75.7*	48.2	-9.3
COc1ccc(Cl)cc1C(=O)OCC(=O)NC1CCCC(C)C1C (stereo unspecified)	3.0	·	5.6	·	0.5	3.7
O=C(NC[C@H]1[C@@H](c2ccccc2)[C@H](CO)N1Cc1cccnc1)c1ccccn1	·	·	·	3.2	·	·
NNC(=O)C1COc2cc3ccccc3cc2O1 (stereo unspecified)	-3.4	13.9	60.5*	8.3	-15.5	-0.1
CC(=O)N1N=C(c2ccc(C)cc2)CC1c1ccco1 (stereo unspecified)	6.9	-49.2	-1.6	23.4	48.2	-5.6
O=C(Nn1c(SCc2cccc([N+](=O)[O-])c2)nc2ccccc2c1=O)c1ccccc1	43.4*	-17.4	1.1	·	24.8	-4.7
CC(C)c1ccc(NC(=O)N2CCOCC2)cc1	3.4	44.1	-5.7	44.8*	·	-7.9
O=C(OCC(=O)N1CCN(C(=O)c2ccco2)CC1)c1cc(-c2ccccc2)nc2ccccc12	·	61.2*	0.9	17.3	6.6	-4.5
O=C(O)c1ccc(CSc2nc3ccccc3o2)cc1	-1.4	20.2	-0.8	1.6	-0.7	12.1
S=c1nc(-c2ccc(Cl)cc2)[nH][nH]1	9.8	28.5	-7.6	4.2	13.9	9.7
C[C@H]1CN([C@@H](C)CO)C(=O)Cc2cc(NC(=O)CCC(F)(F)F)ccc2O[C@@H]1CN(C)C(=O)Nc1ccccc1	·	·	·	0.7	·	·
COc1ccc(NC(=O)c2ccco2)cn1	1.0	28.0	-6.4	-7.9	25.6	-12.8
N=c1oc2ccccc2cc1C(=O)Nc1ccc(F)cc1	37.9*	19.7	·	-16.0	-11.7	·
c1cncc(CNc2cccc(-c3nc4ccccc4[nH]3)c2)c1	49.9*	-14.5	4.0	·	57.8	-1.1
Cc1cc(C(=O)CN2C(=O)C3CC=CCC3C2=O)c(C)n1-c1ccccc1 (stereo unspecified)	48.1*	14.5	1.2	-10.7	·	-1.4
Cc1noc(C)c1NC(=O)Nc1cccc2c1O[C@H](CN(C)CC1CC1)[C@@H](C)CN([C@H](C)CO)C2=O	·	·	·	-1.0	·	·
CN(C)c1ccc(C=NNC(=S)Nc2ccc(F)cc2)cc1	8.0	·	·	59.0*	62.1	·
